This is an account of results in PubChem BioAssay.

The nature of test [1]: small molecules captured by biotinylated probe aFSTL3 – biochemical, small-molecule microarray, fluorescence 635/667, stem cell growth factor project, primary screen (AID 1064).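 Also: measures binding of the biotinylated anti-FSTL3 antibody to printed compounds.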 The following applies: higher = more signal.
Test [2] is described as follows: binders from COS7 lysate, DM2A8 probe, primary screen, torsin A project, cell lysate, small-molecule microarray, fluorescence 635/667 (AID 1065). The following applies: higher = more signal, COS7 lysate expressing mutant human TOR1A.
A short description of test [3]: small molecules captured by biotinylated probe aFGF2 – biochemical, small-molecule microarray, fluorescence 635/667, stem cell growth factor project, primary screen (AID 1067).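 Also: measures binding of biotinylated aFGF2 protein to printed compounds on slides; z-score merges feature fluorescence and signal-to-noise across triplicate slides.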 The following applies: higher = more signal.
A short description of test [4]: small molecules captured by biotinylated probe aFGF10 – biochemical, small-molecule microarray, fluorescence 635/667, stem cell growth factor project, primary screen (AID 1071).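 Also: score merges 667 nm spot intensity and signal to noise from triplicate slides.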 Conditions: higher = more signal.
For test [5], the target named is Neurogenic locus notch homolog protein 2 (Homo sapiens) (UniProt Q04721). In words: small molecules binding Notch2 protein – biochemical, small-molecule microarray, 635 nm fluorescence, stem cell growth factors, primary screen (AID 1073). The following applies: higher = more signal.
For test [6], the target named is Pro-neuregulin-1, membrane-bound isoform (Homo sapiens) (UniProt Q02297). In words: small molecules binding neuregulin-1 protein – biochemical, small-molecule microarray, fluorescence 635/667, psychiatric disease protein project, primary screen (AID 1075).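 Also: score combines 667 nm spot fluorescence with signal to noise.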 Conditions: NRG1 binding, 635 nm fluorescence, higher = more signal.
In test [7] the test system is Neuregulin-1 EGF-like domain. In words: small molecules binding NRG1 EGF domain – biochemical, small-molecule microarray, 635 nm fluorescence, primary screen (AID 1081).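 Also: binding of the protein to compounds printed on small-molecule microarray slides.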 Conditions: higher = more signal.
The nature of test [8]: FRG1 expression reporter modulators in myotubes – cell-based, C2C12 myotubes, firefly/Renilla luciferase, luminescence, FRG1 inhibition for FSHD, primary screen (AID 1084). The following applies: FRG1 promoter luciferase, higher = more signal, called active from +8 up or from −8 down.
The nature of test [9]: small molecules captured by biotinylated probe aFST – biochemical, small-molecule microarray, fluorescence 635/667, stem cell growth factor project, primary screen (AID 1086).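 Also: score merges 667 nm fluorescence with signal-to-noise of each printed compound spot.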 Conditions: higher = more signal.
Test [10] is described as follows: binders of probe aHhip on microarray, primary screen, stem cell growth factor project, biochemical, small-molecule microarray, fluorescence 635/667 (AID 1087).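 Also: score merges spot fluorescence at 667nm with spot signal to noise ratio.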 The following applies: higher = more signal.
The test system of test [11] is PRMT1 (protein arginine N-methyltransferase 1). In words: small molecules binding arginine methyltransferase PRMT1 – biochemical, small-molecule microarray, 635 nm fluorescence, primary screen (AID 1088).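 Also: binding of Prmt1 protein to compounds spotted on small-molecule microarray slides.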 Conditions: higher = more signal.
A short description of test [12]: growth effects on S. cerevisiae YJM789 – YJM789 clinical isolate, OD600, 24 h, basal, primary screen (AID 1089).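 Also: growth of clinical yeast isolate S. cerevisiae YJM 789 seeded 1000 cells per well; test concentration not given here.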 The following applies: higher = more signal, called active from +8 up or from −8 down.
Test [13] is described as follows: S. pombe growth modifiers, basal conditions – strain 972, OD600, 24 h, no modulator, primary screen (AID 1090).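 Also: basal condition with compound alone and no growth modifier present; test concentration not given here.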 Conditions: S. pombe 972 growth, higher = more signal, called active from +8 up or from −8 down.
The nature of test [14]: budding yeast growth modifiers under rapamycin – strain BY4716, OD600, 96 h, primary screen (AID 1091). Also: test concentration not given here. Conditions: S. cerevisiae BY4716 + rapamycin, higher = more signal, called active from +8 up or from −8 down.
The target of test [15] is Torsin-1A-interacting protein 2 (Homo sapiens) (UniProt Q8NFQ8). In words: small molecules binding lysate-expressed LULL1 – cell lysate, human LULL1 lysate, 635/667 nm fluorescence, primary screen (AID 1092).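 Also: score merges per-feature 667 nm fluorescence with signal-to-noise.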 Conditions: small-molecule microarray, hLULL1 lysate binding, 635 nm fluorescence; higher = more signal.
Test [16] in a line: optical density change of DRC41 E. coli – strain DRC41, OD650, 24 h, E. coli filamentation project, primary screen (AID 1093).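 Also: MC1000 strain lacking acrAB efflux and sulA so SOS filamentation is blocked; test concentration not given here.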 Conditions: E. coli DRC41 growth, higher = more signal, called active from +8 up or from −8 down.
The nature of test [17]: probe aLefty2 binding to arrayed compounds – biochemical, biotinylated probe, 635/667 nm fluorescence, primary screen (AID 1094).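 Also: score merges spot fluorescence near 667 nm with spot signal-to-noise ratio.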 Conditions: small-molecule microarray, higher = more signal.
The test system of test [18] is Noggin (protein binding on small-molecule microarray). In words: small molecules binding Noggin protein – biochemical, 635/667 nm fluorescence, primary screen (AID 1095).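 Also: score merges 667 nm feature fluorescence with signal to noise over triplicate slides.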 Conditions: 635 nm fluorescence, higher = more signal.
Test [19] addresses Neurogenic locus notch homolog protein 3 (Homo sapiens) (UniProt Q9UM47). In words: small molecules binding NOTCH3 protein – biochemical, 635/667 nm fluorescence, primary screen (AID 1096). Conditions: small-molecule microarray, 635 nm fluorescence, higher = more signal.
Test [20] in a line: probe aEGFR binding to arrayed compounds – biochemical, biotinylated probe, 635/667 nm fluorescence, primary screen (AID 1097).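 Also: probe is a biotinylated anti-EGFR antibody binding compounds printed on slides; score combines fluorescence near 667 nm and signal to noise of each spot.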 The following applies: small-molecule microarray, higher = more signal.

Each structure is given as a SMILES string. The source made the active and inactive calls.

Chain of Neurogenic locus notch homolog protein 3 (Homo sapiens) (Q9UM47 whole entry, looked up): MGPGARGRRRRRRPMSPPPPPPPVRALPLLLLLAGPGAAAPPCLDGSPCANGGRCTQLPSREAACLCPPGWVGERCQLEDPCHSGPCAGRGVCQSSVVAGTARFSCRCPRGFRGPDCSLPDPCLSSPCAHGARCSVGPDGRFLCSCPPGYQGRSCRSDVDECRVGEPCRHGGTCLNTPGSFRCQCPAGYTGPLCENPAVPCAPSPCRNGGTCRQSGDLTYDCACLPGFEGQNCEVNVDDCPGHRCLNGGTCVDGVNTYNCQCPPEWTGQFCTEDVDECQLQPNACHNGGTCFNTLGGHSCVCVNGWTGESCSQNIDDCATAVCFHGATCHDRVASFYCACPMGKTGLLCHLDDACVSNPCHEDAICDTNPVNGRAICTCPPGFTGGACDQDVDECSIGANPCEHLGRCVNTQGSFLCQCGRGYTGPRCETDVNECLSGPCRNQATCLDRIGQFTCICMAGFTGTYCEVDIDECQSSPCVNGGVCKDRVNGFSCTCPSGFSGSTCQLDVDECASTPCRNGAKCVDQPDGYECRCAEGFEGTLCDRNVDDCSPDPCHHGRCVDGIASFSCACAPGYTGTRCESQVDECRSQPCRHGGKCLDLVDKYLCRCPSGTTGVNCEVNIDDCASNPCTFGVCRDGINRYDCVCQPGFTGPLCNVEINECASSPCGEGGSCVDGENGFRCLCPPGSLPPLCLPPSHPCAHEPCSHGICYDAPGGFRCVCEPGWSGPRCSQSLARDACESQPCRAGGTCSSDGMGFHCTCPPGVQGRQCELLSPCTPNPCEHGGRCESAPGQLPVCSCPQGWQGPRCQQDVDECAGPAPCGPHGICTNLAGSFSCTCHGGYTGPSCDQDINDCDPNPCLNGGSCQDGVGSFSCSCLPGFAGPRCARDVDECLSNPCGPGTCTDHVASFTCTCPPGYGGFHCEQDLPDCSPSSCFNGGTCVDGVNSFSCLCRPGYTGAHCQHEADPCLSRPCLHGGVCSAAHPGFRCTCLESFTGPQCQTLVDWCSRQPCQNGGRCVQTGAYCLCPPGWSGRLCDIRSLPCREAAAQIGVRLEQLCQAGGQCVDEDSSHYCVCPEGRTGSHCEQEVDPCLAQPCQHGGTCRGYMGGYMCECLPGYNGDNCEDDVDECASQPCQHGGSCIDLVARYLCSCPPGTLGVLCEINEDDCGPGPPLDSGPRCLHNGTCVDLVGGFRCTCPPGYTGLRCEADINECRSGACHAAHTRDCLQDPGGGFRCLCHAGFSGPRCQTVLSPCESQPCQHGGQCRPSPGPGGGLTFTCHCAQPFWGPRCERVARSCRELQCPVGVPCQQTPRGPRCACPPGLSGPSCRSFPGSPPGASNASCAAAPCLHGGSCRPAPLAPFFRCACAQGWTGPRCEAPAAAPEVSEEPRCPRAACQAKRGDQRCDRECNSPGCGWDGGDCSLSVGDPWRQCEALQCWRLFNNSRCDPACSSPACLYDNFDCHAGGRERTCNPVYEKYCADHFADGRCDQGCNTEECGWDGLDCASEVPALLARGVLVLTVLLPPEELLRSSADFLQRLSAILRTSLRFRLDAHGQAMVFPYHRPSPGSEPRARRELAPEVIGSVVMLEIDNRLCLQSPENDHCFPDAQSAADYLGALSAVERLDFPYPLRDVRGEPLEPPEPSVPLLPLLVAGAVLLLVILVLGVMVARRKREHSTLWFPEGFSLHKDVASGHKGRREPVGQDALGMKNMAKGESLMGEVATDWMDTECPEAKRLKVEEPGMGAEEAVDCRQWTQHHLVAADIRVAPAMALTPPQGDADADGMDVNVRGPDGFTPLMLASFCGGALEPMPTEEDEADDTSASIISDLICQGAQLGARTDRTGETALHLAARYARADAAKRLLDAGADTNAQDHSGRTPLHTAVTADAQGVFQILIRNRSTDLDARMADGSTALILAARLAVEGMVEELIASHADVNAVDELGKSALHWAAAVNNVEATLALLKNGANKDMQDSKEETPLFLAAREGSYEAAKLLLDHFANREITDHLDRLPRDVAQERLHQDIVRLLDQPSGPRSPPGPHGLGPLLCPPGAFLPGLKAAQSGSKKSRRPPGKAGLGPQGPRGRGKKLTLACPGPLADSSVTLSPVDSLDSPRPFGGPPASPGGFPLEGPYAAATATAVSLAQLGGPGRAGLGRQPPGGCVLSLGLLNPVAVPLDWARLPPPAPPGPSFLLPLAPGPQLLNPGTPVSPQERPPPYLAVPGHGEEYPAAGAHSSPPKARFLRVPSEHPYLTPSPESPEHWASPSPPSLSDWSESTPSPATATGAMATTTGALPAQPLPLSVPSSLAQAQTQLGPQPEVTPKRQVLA
Chain of Pro-neuregulin-1, membrane-bound isoform (Homo sapiens) (Q02297 whole entry, looked up, the tested form may be a part, canonical isoform): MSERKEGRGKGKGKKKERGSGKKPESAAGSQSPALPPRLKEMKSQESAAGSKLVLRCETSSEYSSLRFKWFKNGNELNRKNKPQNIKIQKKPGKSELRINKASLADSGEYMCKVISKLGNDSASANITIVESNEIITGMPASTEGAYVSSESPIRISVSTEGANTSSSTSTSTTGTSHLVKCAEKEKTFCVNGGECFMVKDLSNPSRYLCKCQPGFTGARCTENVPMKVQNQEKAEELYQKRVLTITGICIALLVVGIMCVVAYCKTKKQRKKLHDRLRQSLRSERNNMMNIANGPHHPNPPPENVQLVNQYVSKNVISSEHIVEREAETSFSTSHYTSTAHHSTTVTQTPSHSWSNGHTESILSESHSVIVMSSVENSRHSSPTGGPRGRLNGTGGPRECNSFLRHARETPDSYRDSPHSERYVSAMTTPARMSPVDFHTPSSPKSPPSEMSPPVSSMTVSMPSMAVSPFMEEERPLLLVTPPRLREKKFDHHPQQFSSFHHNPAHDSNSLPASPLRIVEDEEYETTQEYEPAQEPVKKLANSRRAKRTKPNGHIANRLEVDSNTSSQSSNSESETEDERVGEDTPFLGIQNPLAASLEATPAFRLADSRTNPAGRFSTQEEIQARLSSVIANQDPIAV
Chain of Torsin-1A-interacting protein 2 (Homo sapiens) (Q8NFQ8 whole entry, looked up): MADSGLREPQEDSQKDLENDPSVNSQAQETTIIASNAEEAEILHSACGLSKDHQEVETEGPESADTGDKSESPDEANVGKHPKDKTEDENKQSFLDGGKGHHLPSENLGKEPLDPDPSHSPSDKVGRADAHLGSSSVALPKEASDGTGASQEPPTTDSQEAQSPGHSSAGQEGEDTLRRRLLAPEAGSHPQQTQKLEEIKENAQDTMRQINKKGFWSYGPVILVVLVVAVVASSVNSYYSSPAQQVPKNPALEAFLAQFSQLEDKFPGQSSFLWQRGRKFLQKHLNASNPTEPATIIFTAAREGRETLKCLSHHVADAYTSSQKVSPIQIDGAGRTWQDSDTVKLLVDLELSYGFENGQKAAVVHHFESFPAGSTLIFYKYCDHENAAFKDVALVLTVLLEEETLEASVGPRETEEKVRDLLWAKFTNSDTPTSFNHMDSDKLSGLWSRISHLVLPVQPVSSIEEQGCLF

`O=C1O[C@H](c2ccccc2)[C@H](c2ccccc2)N2[C@H]1[C@@H](C(=O)Nc1nc3ccccc3s1)[C@]1(C(=O)Nc3ccccc31)[C@H]2c1ccc(O)cc1`: the composite z-score in [1] was -0.423; in [2], 0.108; in [3], -0.0516; in test [4] it was 0.405; in test [5], 1.13; in test [6], 1.43. The composite z-score in [7] is 1.25; in test [9], 0.521; in test [10], -0.149; in test [11], 1.55; in [15], 2.74; in test [17] it was -0.23. The composite z-score is 1.24 in [18], 1.15 in [19] and -0.0644 in [20]. Also, the z-score was 0.678 (inactive) in [8]; 0.474 (inactive) in [12]; -0.0898 (inactive) in test [13]; 0.677 (inactive) in test [14]; 0.071 (inactive) in test [16].
`CCOC(=O)C[C@H]1[C@H](OC(=O)Cc2ccc3c(c2)OCO3)[C@@H](NC(=O)c2ccc(-c3ccccc3)cc2)c2cc(OCCCO)ccc2N1C(=O)c1ccccc1`: the composite z-score is -0.386 in [1]; -0.0093 in [2]; -0.0144 in test [3]; 0.585 in test [4]; 0.537 in test [5]; 0.371 in test [6]. The composite z-score in [7] was 0.797; in test [9], 0.239; in test [10], -0.374; in [11], 0.869; in [15] it was 1.81; in test [17] it was -0.137. The composite z-score stood at 0.267 in [18], 0.643 in [19] and 0.0027 in test [20]. The z-score was -3.42 (inactive) in test [8]; 0.22 (inactive) in [12]; -0.661 (inactive) in test [13]; 0.712 (inactive) in [14]; 1.96 (inactive) in [16].
As for `COCC(=C=CC[C@H](O)c1ccc(OCCO)cc1)C[C@H](O)c1cc(Cl)cc(Cl)c1O`, the composite z-score is -0.327 in test [1]; 0.95 in test [2]; -0.0125 in test [3]; 0.754 in test [4]; 0.623 in test [5]; 0.458 in test [6]. In addition, the composite z-score in test [7] was 1.16; in test [9], 0.582; in test [10] it was 0.0505; in test [11], 1.55; in [15], -1.22; in [17], -0.166. Further, the composite z-score in test [18] was 1.86; in [19], 1.12; in test [20], -0.0334. Further, the z-score in test [8] was -3.67 (inactive); in test [12], -24.9 (active); in [13] it was -20.5 (active); in test [14], -3.87 (inactive); in [16] it was 0.813 (inactive).
For the compound `O=C1C2C=CC(C(O)c3ccc(F)cc3)N(Nc3ccccc3)C2C(=O)N1c1ccccc1` (stereo not given), the composite z-score in [1] was 0.719; in test [2], 0.616; in test [3], 0.0332; in [4] it was 0.407; in [5], 0.314; in [6], 0.828. Besides, the composite z-score in [7] was 1.14; in test [9] it was 0.593; in test [10], 0.0053; in test [11], 0.435; in test [15] it was 3.15; in test [17] it was 0.388. Moreover, the values for the composite z-score in test [18], in test [19] and in test [20] were -1.2, 0.246 and -0.0111, respectively. Moreover, the z-score in [8] is -1.65 (inactive); in test [12] it was 0.874 (inactive); in [13], 1.31 (inactive); in test [14] it was 1.59 (inactive); in test [16], -0.754 (inactive).
Turning to `CCOC(=O)C[C@H]1[C@H](OC(=O)c2ccc(C(=O)c3ccccc3)cc2)[C@@H](NC(=O)C2CCCCC2)c2cc(OCCCO)ccc2N1C(=O)c1ccccc1`, the composite z-score in test [1] is -0.379; in [2] it was -0.248; in test [3] it was -0.0478; in [4] it was 0.494; in [5], 1.02; in test [6], 0.857. Also, the composite z-score in test [7] is 0.95; in test [9], 0.253; in test [10], 0.682; in [11] it was 1.55; in test [15] it was 2.04; in [17], -0.02. For the same compound, the composite z-score in test [18] is 0.45; in test [19], -0.215; in [20] it was 0.0546. Besides, the z-score in test [8] is -0.541 (inactive); in test [12], -0.326 (inactive); in test [13] it was 0.358 (inactive); in test [14], -0.155 (inactive); in test [16] it was -1.15 (inactive).
